# Laboratory results: publication PMC4081100, “A DNA-binding-site landscape and regulatory network analysis for NAC transcription factors in Arabidopsis thaliana”
# Assays:
# Assay in all cases: universal protein binding microarray (PBM); transcription factors of Arabidopsis thaliana; high values mean tight binding
# GST-ANAC092(1-176) = target: T1, GST-ANAC092(1-176) (Arabidopsis thaliana, UniProt Q9FKA0 1-176); conditions: protein: recombinant; tags: GST; chain copies: 2; dsDNA, one strand shown
# T1 sequence: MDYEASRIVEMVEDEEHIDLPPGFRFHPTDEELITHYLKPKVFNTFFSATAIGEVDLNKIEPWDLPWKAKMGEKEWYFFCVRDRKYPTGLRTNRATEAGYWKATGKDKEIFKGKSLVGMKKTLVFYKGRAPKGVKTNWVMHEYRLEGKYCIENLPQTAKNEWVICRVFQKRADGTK
# In short: (§1)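 GST-tagged NAC-domain, full-length or DNA-binding-domain proteins were induced in cells, with zinc acetate added for zinc-finger proteins. They were purified on glutathione–Sepharose 4B and quantified by A280 or anti-GST western blot. Each was applied at 200 to 500 nM final, in duplicate, to custom all-10-mer Agilent 4 × 180K arrays made double-stranded by primer extension, with gapped and ungapped 8-mers scored. Binding is the normalised enrichment score (E-score).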
# GST-NTL6(1-168) = GST-NTL6(1-168) (Arabidopsis thaliana, UniProt Q9SCK6 1-168); conditions: protein: recombinant; tags: GST; chain copies: 2; dsDNA, one strand shown
# Chain of GST-NTL6(1-168) (Q9SCK6 1-168): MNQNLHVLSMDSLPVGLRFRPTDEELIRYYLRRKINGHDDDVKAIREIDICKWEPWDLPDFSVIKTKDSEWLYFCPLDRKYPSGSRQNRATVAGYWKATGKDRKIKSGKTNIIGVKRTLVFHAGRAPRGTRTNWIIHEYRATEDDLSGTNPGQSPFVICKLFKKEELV
# In short: as §1
# GST-ANAC055(1-171) = target: T2, GST-ANAC055(1-171) (Arabidopsis thaliana, UniProt Q9LDY8 1-171); conditions: protein: recombinant; tags: GST; chain copies: 2; dsDNA, one strand shown
# T2 sequence: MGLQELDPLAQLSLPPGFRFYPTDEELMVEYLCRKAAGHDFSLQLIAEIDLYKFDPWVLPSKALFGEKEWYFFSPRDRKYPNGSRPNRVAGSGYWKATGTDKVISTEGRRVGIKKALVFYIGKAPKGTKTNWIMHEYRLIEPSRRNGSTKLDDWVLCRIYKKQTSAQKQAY
# In short: as §1
# GST-ATAF1 NAC domain = target: T3, GST-ATAF1 NAC domain (Arabidopsis thaliana, UniProt Q39013 7-158); conditions: protein: recombinant; tags: GST; chain copies: 2; dsDNA, one strand shown
# T3 sequence: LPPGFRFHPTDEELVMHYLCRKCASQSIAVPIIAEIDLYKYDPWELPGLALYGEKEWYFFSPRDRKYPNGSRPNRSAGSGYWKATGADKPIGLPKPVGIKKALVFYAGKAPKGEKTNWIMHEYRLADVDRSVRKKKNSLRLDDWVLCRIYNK
# In short: as §1
# [1] = target: T4, GST-ANAC092(1-285) full length (Arabidopsis thaliana, UniProt Q9FKA0 1-285); conditions: protein: recombinant; tags: GST; chain copies: 2; dsDNA, one strand shown
# T4 sequence: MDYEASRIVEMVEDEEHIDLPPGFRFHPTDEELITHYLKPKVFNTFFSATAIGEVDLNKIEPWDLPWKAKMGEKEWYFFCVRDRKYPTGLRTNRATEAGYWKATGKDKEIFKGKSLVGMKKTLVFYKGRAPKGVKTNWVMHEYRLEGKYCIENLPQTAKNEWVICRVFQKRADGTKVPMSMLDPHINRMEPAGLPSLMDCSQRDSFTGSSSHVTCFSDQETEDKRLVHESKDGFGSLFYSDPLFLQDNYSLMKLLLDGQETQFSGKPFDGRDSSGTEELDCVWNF
# In short: as §1
# GST-NAP(1-166) = target: T5, GST-NAP(1-166) (Arabidopsis thaliana, UniProt O49255 1-166); conditions: protein: recombinant; tags: GST; chain copies: 2; dsDNA, one strand shown
# T5 sequence: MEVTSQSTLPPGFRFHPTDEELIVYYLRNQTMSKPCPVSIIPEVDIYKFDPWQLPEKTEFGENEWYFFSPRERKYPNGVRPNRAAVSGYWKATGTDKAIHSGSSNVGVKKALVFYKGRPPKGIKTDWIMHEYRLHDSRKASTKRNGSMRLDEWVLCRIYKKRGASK
# In short: as §1
# GST-NST2(1-184) = target: T6, GST-NST2(1-184) (Arabidopsis thaliana, UniProt Q9M274 1-184); conditions: protein: recombinant; tags: GST; chain copies: 2; dsDNA, one strand shown
# T6 sequence: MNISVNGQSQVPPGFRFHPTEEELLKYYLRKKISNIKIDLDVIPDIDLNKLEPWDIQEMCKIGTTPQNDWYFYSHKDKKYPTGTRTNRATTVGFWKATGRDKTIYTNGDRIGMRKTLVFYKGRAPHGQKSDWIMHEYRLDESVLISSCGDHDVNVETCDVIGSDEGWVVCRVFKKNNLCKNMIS
# In short: as §1
# GST-NTL8 NAC domain = target: T7, GST-NTL8 NAC domain (Arabidopsis thaliana, UniProt Q9XIN7 14-156); conditions: protein: recombinant; tags: GST; chain copies: 2; dsDNA, one strand shown
# T7 sequence: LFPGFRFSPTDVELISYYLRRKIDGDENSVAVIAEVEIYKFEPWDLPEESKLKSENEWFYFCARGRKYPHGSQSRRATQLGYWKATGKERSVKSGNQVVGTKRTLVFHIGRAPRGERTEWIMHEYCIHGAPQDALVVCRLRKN
# In short: as §1
# GST-SND1(1-203) = target: T8, GST-SND1(1-203) (Arabidopsis thaliana, UniProt Q9LPI7 1-203); conditions: protein: recombinant; tags: GST; chain copies: 2; dsDNA, one strand shown
# T8 sequence: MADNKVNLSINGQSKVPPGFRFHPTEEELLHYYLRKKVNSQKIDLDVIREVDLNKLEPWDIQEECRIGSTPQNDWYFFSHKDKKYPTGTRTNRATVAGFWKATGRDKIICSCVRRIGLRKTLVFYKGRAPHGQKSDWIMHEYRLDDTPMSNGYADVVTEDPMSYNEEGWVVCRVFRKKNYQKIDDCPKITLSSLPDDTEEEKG
# In short: as §1
# GST-WRKY1(266-371) = GST-WRKY1(266-371) (Arabidopsis thaliana, UniProt Q9SI37 266-371); conditions: protein: recombinant; tags: GST; dsDNA, one strand shown
# Chain of GST-WRKY1(266-371) (Q9SI37 266-371): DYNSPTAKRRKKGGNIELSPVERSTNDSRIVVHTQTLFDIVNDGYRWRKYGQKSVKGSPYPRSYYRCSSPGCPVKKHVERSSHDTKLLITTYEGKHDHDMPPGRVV
# In short: as §1
# GST-ANAC019 NAC domain = target: T9, GST-ANAC019 NAC domain (Arabidopsis thaliana, UniProt Q9C932 14-162); conditions: protein: recombinant; tags: GST; chain copies: 2; dsDNA, one strand shown
# T9 sequence: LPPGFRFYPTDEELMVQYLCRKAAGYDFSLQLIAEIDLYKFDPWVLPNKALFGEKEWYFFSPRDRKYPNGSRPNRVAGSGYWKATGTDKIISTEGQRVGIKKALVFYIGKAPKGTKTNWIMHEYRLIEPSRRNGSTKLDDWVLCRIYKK
# In short: as §1
sequence,measurement,setting,value
CGAAGGAA,binding signal,GST-ANAC092(1-176),0.176 E-score
same,binding signal,GST-NTL6(1-168),0.473 E-score
same,binding signal,GST-ANAC055(1-171),0.0644 E-score
same,binding signal,GST-ATAF1 NAC domain,0.057 E-score
same,binding signal,[1],0.0784 E-score
same,binding signal,GST-NAP(1-166),0.0729 E-score
same,binding signal,GST-NST2(1-184),0.17 E-score
same,binding signal,GST-NTL8 NAC domain,0.459 E-score
same,binding signal,GST-SND1(1-203),0.3 E-score
AGCGTTGA,binding signal,GST-NTL6(1-168),0.0737 E-score
same,binding signal,[1],0.0576 E-score
same,binding signal,GST-NST2(1-184),0.0637 E-score
same,binding signal,GST-SND1(1-203),0.0527 E-score
same,binding signal,GST-WRKY1(266-371),0.401 E-score
AGGGAAAG,binding signal,GST-ANAC092(1-176),0.0861 E-score
same,binding signal,GST-NTL6(1-168),0.115 E-score
same,binding signal,GST-ANAC019 NAC domain,0.129 E-score
same,binding signal,GST-NTL8 NAC domain,0.473 E-score
same,binding signal,GST-SND1(1-203),0.114 E-score
CGTCAAAG,binding signal,GST-ANAC092(1-176),0.0844 E-score
same,binding signal,GST-ANAC019 NAC domain,0.0986 E-score
same,binding signal,[1],0.149 E-score
same,binding signal,GST-NST2(1-184),0.102 E-score
same,binding signal,GST-SND1(1-203),0.199 E-score
same,binding signal,GST-WRKY1(266-371),0.427 E-score
GAAGTAAC,binding signal,GST-ANAC092(1-176),0.249 E-score
same,binding signal,GST-NTL6(1-168),0.381 E-score
same,binding signal,GST-ANAC055(1-171),0.106 E-score
same,binding signal,GST-ATAF1 NAC domain,0.0921 E-score
same,binding signal,[1],0.325 E-score
same,binding signal,GST-NST2(1-184),0.301 E-score
same,binding signal,GST-NTL8 NAC domain,0.413 E-score
same,binding signal,GST-SND1(1-203),0.333 E-score
AGGAAAGG,binding signal,GST-ANAC092(1-176),0.0968 E-score
same,binding signal,GST-NTL6(1-168),0.0725 E-score
same,binding signal,GST-ANAC019 NAC domain,0.0699 E-score
same,binding signal,GST-NST2(1-184),0.064 E-score
same,binding signal,GST-NTL8 NAC domain,0.44 E-score
same,binding signal,GST-SND1(1-203),0.136 E-score
CTGACTTC,binding signal,GST-ANAC019 NAC domain,0.0546 E-score
same,binding signal,GST-NTL8 NAC domain,0.113 E-score
same,binding signal,GST-SND1(1-203),0.0589 E-score
same,binding signal,GST-WRKY1(266-371),0.412 E-score
ACTGACCT,binding signal,GST-NTL8 NAC domain,0.109 E-score
same,binding signal,GST-SND1(1-203),0.0503 E-score
same,binding signal,GST-WRKY1(266-371),0.407 E-score
GAGTTGAC,binding signal,GST-ANAC019 NAC domain,0.0811 E-score
same,binding signal,GST-NST2(1-184),0.102 E-score
same,binding signal,GST-SND1(1-203),0.0621 E-score
same,binding signal,GST-WRKY1(266-371),0.476 E-score
AAGTCAAG,binding signal,GST-NTL6(1-168),0.113 E-score
same,binding signal,GST-ATAF1 NAC domain,0.0757 E-score
same,binding signal,[1],0.14 E-score
same,binding signal,GST-NST2(1-184),0.0657 E-score
same,binding signal,GST-SND1(1-203),0.0903 E-score
same,binding signal,GST-WRKY1(266-371),0.479 E-score
CTTGACCC,binding signal,GST-NTL8 NAC domain,0.0908 E-score
same,binding signal,GST-SND1(1-203),0.0887 E-score
same,binding signal,GST-WRKY1(266-371),0.477 E-score
GTCAAAGA,binding signal,GST-ANAC055(1-171),0.078 E-score
same,binding signal,[1],0.0725 E-score
same,binding signal,GST-NST2(1-184),0.053 E-score
same,binding signal,GST-SND1(1-203),0.167 E-score
same,binding signal,GST-WRKY1(266-371),0.469 E-score
GCTTTCCC,binding signal,GST-ANAC092(1-176),0.124 E-score
same,binding signal,GST-NTL6(1-168),0.142 E-score
same,binding signal,GST-ANAC019 NAC domain,0.0714 E-score
same,binding signal,[1],0.117 E-score
same,binding signal,GST-NTL8 NAC domain,0.423 E-score
same,binding signal,GST-SND1(1-203),0.0912 E-score
